Biological target: GOLGA1
Assay: pooled miR-30 sensor sort-seq; sequence = guide strand
Settings: shRNA
Further: reference of the scale not given here.

Sequence | sensor-assay potency score (higher = more potent)
TATAGTAGTGAAGAACTTCAGC | -0.313
TTCGAAGAGCTCATTATCGGGT | 0.0609
TATGGTCTTATTTTTCTCCAGA | -0.384

Biological target: GORASP1
Assay: as above
Settings: shRNA

Sequence | sensor-assay potency score (higher = more potent)
TTATACACCATCAGCTTCAAGG | -1
TTCCACATCCAGCACATGCCAC | -1.05
TCCATGTAGTCACTCTGCCTGG | -1.3
TTATCCTCCAACTTATGGGGGA | -0.359
AATATTAGCATTGATACCCATT | -1.46
TAACTCGCTGCACTGGAGGTGG | -0.397
TACACCATCAGCTTCAAGGGCT | 0.394
TGAAGATGGTTCCACATCCAGC | -1.37
TGACTTGGAGTTATACACCATC | -1.14
TTCAGTAGTGCCTTCAGGGTGT | 0.45

Biological target: GP1BA
Assay: as above
Settings: shRNA

Sequence | sensor-assay potency score (higher = more potent)
TAGTGGATTCTTGTGTTGGATG | -1.15
AACTTGACCACAGTCCTTGTGG | 0.0455
TTTCAGGTAGAGCTCTTGGAGT | -0.846
TTGGGGTCCATCTAGGTGGGAA | -0.196
ATTTTCAGCATTGTCCTGCAGC | -0.496
TTTGGTATTGTATACAGCGAGT | -0.992
TATACAGCGAGTTCTCTTGGAG | -0.385
TTCAGCATTGTCCTGCAGCCAG | -0.558
TAGACGGGAAACTTGTCTGAAT | -0.507
TTGACCACAGTCCTTGTGGCAC | -0.461
TAGAGGATCTCACAGTTGCATA | -1.69
TTTGGCTGTCTAGAGAAGCAGT | -0.816

From the OligoGym collection
